High-throughput results as filed in PubChem.
tim23-1 inh = growth inhibitors of tim23-1 mutant yeast; S. cerevisiae tim23-1 growth, BacTiter-Glo luminescence, 24 h; inhibition, % at 20 µM; 330,000 compounds, 1.3% hits; AID 463212;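 active = growth inhibition of the mutant yeast at or above 50%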;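 also: temperature-sensitive mutant grown at 25 °C; plate controls were DMSO-treated mutant yeast for no effect and medium wells lacking yeast for full effect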
NALP3 yeast inh = inhibitors of NALP3 inflammasome in yeast; inhibition, % at 10 µM; AID 2825; 330,000 compounds, 0.39% hits; Yeast reconstituted NLRP3/ASC/caspase-1, beta-gal luminescence, 24 h;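 active = inhibition of 50% or more; inactive = inhibition below 50%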;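 also: plate controls were induced DMSO wells for no effect and uninduced yeast grown without galactose for full effect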
tim10-1 inh = tim10-1 yeast growth inhibition; inhibition, % at 20 µM; 330,000 compounds, 2.2% hits; S. cerevisiae tim10-1 ts strain growth, BacTiter-Glo, 24 h; AID 463190;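 active = inhibition of at least 40%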;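 also: mutant grown at 25 °C; 0% = DMSO wells with yeast and 100% = wells holding no yeast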
SKKanGAS inh = inhibitors of SKKanGAS S. pyogenes growth in kanamycin (SK-promoter or general growth effect); BacTiter-Glo, 6 h; inhibition, % at 7.5 µM; 300,000 compounds, 1.3% hits; AID 1662;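 active = mean replicate score, as percent of positive control median, at least 50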;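 also: strain carries kanamycin resistance gene driven by streptokinase promoter and grows in 40 µg/ml kanamycin; loss of luminescence reflects streptokinase promoter inhibition or plain growth inhibition; 0% = median of DMSO wells and 100% = positive control at its reference dose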
TIM10 inh = growth inhibitors of TIM10 yeast strain. 330,000 compounds, 1.4% hits. AID 463195. S. cerevisiae TIM10 strain growth, BacTiter-Glo luminescence, 24 h. inhibition, % at 10 µM;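 active = inhibition of 40% or more at the single tested concentration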;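 also: wild-type TIM10 isogenic control strain grown at permissive 25 °C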
tim10-1 confirm = tim10-1 yeast growth inhibition, confirmed; shares compounds with tim10-1 inh; S. cerevisiae tim10-1 ts strain growth, BacTiter-Glo, 24 h; inhibition, % at 20 µM; 7,400 compounds, 56% hits; AID 463213;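 active = inhibition of yeast growth at or above a set limit in either of two repeat tests at 20 µM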;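 also: tim10-1 mutant grown at permissive 25 °C to find synthetic lethal compounds; 0% = DMSO yeast wells and 100% = medium wells without yeast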
TIM10 conf = confirmation of TIM10 yeast growth inhibitors. S. cerevisiae tim10 strain growth, BacTiter-Glo luminescence, 24 h. 4,600 compounds, 63% hits. shares compounds with TIM10 inh. inhibition, % at 10 µM;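 active = inhibition of yeast growth at or above a set limit in either of two replicates at 10 µM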;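 also: this counterscreen used the strain with wild-type TIM10; 0% = yeast with DMSO and 100% = medium wells lacking yeast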
tim23-1 confirm = tim23-1 yeast growth inhibition, confirmed; shares compounds with tim23-1 inh; S. cerevisiae tim23-1 growth, BacTiter-Glo luminescence, 24 h; inhibition, % at 20 µM; 4,400 compounds, 83% hits;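 active = inhibition above about 39% in either of two replicate wells at 20 µM, limit read from the data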;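 also: temperature-sensitive tim23-1 mutant grown at 25 °C; 0% = DMSO wells with yeast and 100% = medium wells without yeast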
The depositor's hits bear a star; · = no result shown. Only some compounds are listed: those with a hit (about 4.6% of all), similar ones and a draw of the others.

SMILES	tim23-1 inh	NALP3 yeast inh	tim10-1 inh	SKKanGAS inh	TIM10 inh	tim10-1 confirm	TIM10 conf	tim23-1 confirm
COc1ccc(/C=C/C(=O)ONC2=NCCCCC2)cc1OC	58.4*	-1.2	67.6*	-1.1	49.0*	68.6*	37.0*	31.2
CC(C)(C)c1cc(S(=O)(=O)CCc2ccccn2)cc(C(C)(C)C)c1F	60.1*	1.4	47.8*	-1.3	53.3*	45.0*	52.0*	58.1*
Cc1occc1-c1nnc(-c2cc([N+](=O)[O-])cc([N+](=O)[O-])c2)o1	82.6*	27.5	73.4*	9.3	56.0*	68.8*	52.0*	69.3*
O=C(OCC(=O)N1CCN(C(=O)c2ccco2)CC1)c1cc(-c2ccccc2)nc2ccccc12	40.0	8.9	1.7	-2.5	8.8	·	·	·
O=[N+]([O-])c1ccc(Nc2c3ccccc3nc3ccccc23)cc1	73.4*	19.2	63.3*	18.3	48.6*	53.6*	49.6*	68.2*
O=C(Nc1ccc(N2CCOCC2)cc1)c1ccc([N+](=O)[O-])o1	55.0*	7.8	55.3*	8.9	26.0	28.6	·	57.9*
CC12CCC(C(=O)N(CSC(=S)N/N=C\c3ccccc3Cl)C1=O)C2(C)C (configuration not stated)	58.6*	8.4	40.5*	6.5	57.0*	22.8	-22.8	41.4*
O=C(Nc1ccccc1Cl)N1CCN(c2ccc3nnc(-c4ccccc4)n3n2)CC1	21.3	8.5	21.6	9.1	20.7	·	·	·
COc1ccc(C2/C=C\CN(C(=O)Nc3ccccc3)CC(=O)N2Cc2ccc(F)cc2)cc1 (configuration not stated)	-12.1	17.4	17.5	1.6	-0.6	·	·	·
COc1cccc(/C=N/NC(=O)CSc2ccccc2C)c1OC	1.3	17.8	3.9	9.9	14.0	·	·	·
Cc1cccc(CSc2cccc3cccnc23)c1	51.2*	41.1	46.3*	42.5	37.0	39.5*	·	50.5*
O=[N+]([O-])c1ccc(/C=C2\CCC(C3=CCCC3)=C2N2CCOCC2)cc1	52.7*	-16.3	51.9*	0.4	35.9	61.0*	·	52.2*
COc1ccc([N+](=O)[O-])c(S(=O)(=O)c2ccc(Cl)cc2)n1	52.6*	34.6	74.5*	0.2	83.5*	73.3*	93.6*	85.5*
COc1ccc(C(=O)Nc2cc(C(F)(F)F)ccc2-n2cncn2)cc1	10.6	14.1	24.6	-5.6	-15.9	·	·	·
Cc1ccc(S(=O)(=O)Nc2ccc(Br)cc2/C=N/n2cnnc2)cc1	76.6*	34.9	41.4*	7.7	26.5	35.1*	·	72.0*
O=C(Nc1ccc(OCC(F)(F)C(F)F)c(C(F)(F)F)c1)c1ccccc1O	54.4*	24.9	81.4*	80.9*	62.0*	75.8*	-5.9	68.8*
CCOc1ccc(-n2cc(-c3ccccc3)c3c(=S)nc[nH]c32)cc1	64.2*	-13.8	70.3*	76.8*	45.0*	32.8*	46.9*	33.8
C#CCOCCOCCOCCNc1nc(N2CCN(C(=O)[C@H](CCCCN)n3cc(CCCC)nn3)CC2)nc(N2CCN(C(=O)[C@H](CCCCN)n3cc(CCC(=O)O)nn3)CC2)n1	-0.4	21.0	-12.9	·	2.8	·	·	·
CC(C)(C)c1ccc(C(=O)O/N=C(\N)c2ccccc2)cc1	83.5*	40.0	57.2*	-5.7	82.5*	45.0*	91.8*	78.5*
Cc1nc(NC(=O)/C=C/c2ccccc2)n[nH]1	43.9	17.1	59.5*	0.1	60.9*	59.2*	53.0*	·
O=C(O)CCC(=O)Nc1nnc(C(F)(F)F)s1	6.6	9.4	-2.6	·	-0.9	·	·	·
O=C(CSc1nc2nn(-c3ccccc3)c(=O)c-2c2n1CCCCC2)c1ccc(OC(F)F)cc1	31.7	8.1	10.7	·	10.1	·	·	·
O=C(c1ccc2[nH]c(=O)c(=O)[nH]c2c1)N1CCN(c2ccccc2)CC1	8.8	-3.5	13.4	-9.7	7.8	·	·	·
CCOC(=O)/C(=C/c1ccc(OC(=O)c2ccccc2)cc1)C(C)=O	88.8*	34.4	46.6*	2.7	76.8*	64.3*	-19.7	52.6*
O=C(N/N=C/c1coc2ccccc2c1=O)c1cc(O)cc(O)c1	12.2	19.8	-1.6	·	3.3	·	·	·
SMILES	tim23-1 inh	NALP3 yeast inh	tim10-1 inh	SKKanGAS inh	TIM10 inh	tim10-1 confirm	TIM10 conf	tim23-1 confirm
OC(c1ccccc1)c1ccncc1 (configuration not stated)	-3.3	1.5	-7.6	1.1	-1.8	·	·	·
CCN1C(=O)/C(=C/C2=Cc3ccccc3OC2C)SC1=S (configuration not stated)	12.1	11.0	-10.6	-4.4	-23.2	·	·	·
C#CCOCCOCCOCCNc1nc(N2CCN(C(=O)[C@H](CC(N)=O)n3cc([C@@H](N)C(C)C)nn3)CC2)nc(N2CCN(C(=O)[C@H](CC(N)=O)n3cc([C@@H](N)C(C)C)nn3)CC2)n1	1.7	13.1	-2.1	·	4.3	·	·	·
Cc1noc(C)c1S(=O)(=O)NCc1cccc(Cl)c1	10.3	0.4	17.1	·	-1.6	·	·	·
CCOc1ccc(Br)cc1C1=NN(C(C)=O)C(c2ccc([N+](=O)[O-])s2)O1 (configuration not stated)	82.6*	15.8	63.9*	8.5	45.2*	71.2*	55.2*	65.2*
CCN(CC)c1ccc(NC(=O)CCS(=O)(=O)c2ccc(Br)cc2)c(C)c1	10.0	28.7	0.2	-2.8	8.4	·	·	·
N#C/C(=C\c1cccnc1)C(=O)Nc1cccc2ccccc12	77.4*	10.6	61.3*	13.9	59.7*	57.9*	72.8*	78.3*
CSc1n[nH]c2nc3c(c(=O)n12)C1(CCCC1)Cc1ccccc1-3	52.7*	-46.4	47.9*	8.7	38.9	50.7*	·	55.1*
CCOc1cc(/C=C2\CN(C)C/C(=C\c3ccc(O)c(OCC)c3)C2=O)ccc1O	52.0*	15.5	57.7*	19.8	30.6	47.2*	·	61.5*
Cc1cccc(N2CCN(c3nc4ccccc4n4cnnc34)CC2)c1C	64.1*	16.9	70.5*	13.9	53.3*	17.4	42.1*	72.2*
N/C(=N\OC(=O)c1ccc2ccccc2c1)c1ccncc1	51.0*	1.4	65.0*	-17.2	38.2	55.2*	·	54.9*
C=CCNC(=O)c1ccc(NC(=O)C2=CSCCO2)cc1	20.8	11.6	27.6	-2.2	4.4	·	·	·
Cc1n[nH]c(C)c1Sc1ccccc1N=Cc1cc(Cl)cc([N+](=O)[O-])c1O	22.0	23.1	22.0	-0.1	10.0	·	·	·
CCOC(=O)[C@@H]1[C@H]2COc3cc(OC)ccc3[C@H]2N2C(=O)N(c3ccc(C(F)(F)F)cc3)C(=O)[C@]12C	83.8*	46.6	77.0*	·	75.0*	84.2*	73.5*	86.5*
CC1CC(=O)N(CC(=O)NCc2ccc(F)cc2)c2ccccc2S1(=O)=O (configuration not stated)	8.1	15.3	17.4	4.0	7.8	·	·	·
CCn1cc(CN2CCCC(C(=O)Nc3ccc(-c4cscn4)cc3)C2)cn1 (configuration not stated)	-46.8	11.8	-22.2	1.4	-22.5	·	·	·
